Measured values: PubChem BioAssay (NCATS)
Inconclusive results are not listed. Calls of active or inactive are those of the source. Calls come from the whole dose curve; as a rule, active = well fitted curve in the direction sought with a large enough effect; inconclusive = small, poorly fitted or top-dose-only effect, or another doubt; inactive = no such curve, though single readings can be large; an effect the other way counts as inactive or inconclusive.

Experiments:
[1] = Quantitative High-Throughput drug screen in 47 multiple myeloma cell lines against the NCATS MIPE library collection: KMS21BM_JCRB cell viability assay (AID 1918974); settings: ATP luminescence, 48 h; viability: at 45.8 µM
Outline: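 Relative luminescence from CellTiter-Glo served as the viability signal, referenced to DMSO-treated (100%) and cell-free medium (0%) controls. Treatment lasted 48 hours at 37C with 500 cells per well.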

[2] = Quantitative High-Throughput drug screen in 47 multiple myeloma cell lines against the NCATS MIPE library collection: KMS26_JCRB cell viability assay (AID 1918975); note: nearly all actives have a fitted effect of over 45% in size
Outline: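 Steps: seed 500 cells per well; pin-transfer MIPE 4.0 library; incubate 48 h at 37C, 5% CO2, humidified; add CellTiter-Glo, 5 min room temperature; read luminescence.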

[3] = Quantitative High-Throughput drug screen in 47 multiple myeloma cell lines against the NCATS MIPE library collection: MM1R_ATCC cell viability assay (AID 1918981); note: nearly all actives have a fitted effect of over 35% in size
Outline: (§1)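 Myeloma cells (500/well) treated with MIPE 4.0 compounds for 48 h at 37 °C, 5% CO2. Viability read as ATP via CellTiter-Glo luminescence after 5 min at RT; DMSO-only wells = 100%, media-only = 0% viability.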

[4] = Quantitative High-Throughput drug screen in 47 multiple myeloma cell lines against the NCATS MIPE library collection: MMM1_PLB cell viability assay (AID 1918976); note: nearly all actives have a fitted effect of over 35% in size
Outline: as §1

[5] = Quantitative High-Throughput drug screen in 47 multiple myeloma cell lines against the NCATS MIPE library collection: NCIH929_DSMZ cell viability assay (AID 1918978); note: nearly all actives have a fitted effect of over 35% in size
Outline: as §1

[6] = Quantitative High-Throughput drug screen in 47 multiple myeloma cell lines against the NCATS MIPE library collection: OCIMY1_PLB cell viability assay (AID 1918979); note: nearly all actives have a fitted effect of over 35% in size; for viability: series mostly up to about 46 µM
Outline: as §1

[7] = Quantitative High-Throughput drug screen in 47 multiple myeloma cell lines against the NCATS MIPE library collection: LP1_DSMZ cell viability assay (AID 1918982); note: nearly all actives have a fitted effect of over 35% in size
Outline: as §1

[8] = Quantitative High-Throughput drug screen in 47 multiple myeloma cell lines against the NCATS MIPE library collection: KMS28PE_JCRB cell viability assay (AID 1918983); note: nearly all actives have a fitted effect of over 35% in size
Outline: as §1

[9] = Quantitative High-Throughput drug screen in 47 multiple myeloma cell lines against the NCATS MIPE library collection: MM1S_ATCC cell viability assay (AID 1918980); note: nearly all actives have a fitted effect of over 45% in size
Outline: as §1

[10] = Quantitative High-Throughput drug screen in 47 multiple myeloma cell lines against the NCATS MIPE library collection: MOLP8_DSMZ cell viability assay (AID 1918977); note: nearly all actives have a fitted effect of over 45% in size
Outline: as §1
Potency is the fitted concentration of half-maximal effect.

SMILES | Potency [1] | Potency [2] | Potency [3] | Potency [4] | Potency [5] | Potency [6] | Potency [7] | Potency [8] | Potency [9] | Potency [10] | viability [1]
O=c1cc(-c2ccc(O)c(O)c2)oc2cc(O)cc(O)c12 | 2.09 µM (active) | inactive | inactive |  |  |  |  |  |  |  | 
CC(=O)Nc1cccc(-n2c(=O)n(C3CC3)c(=O)c3c(Nc4ccc(I)cc4F)n(C)c(=O)c(C)c32)c1 | 0.0332 µM (active) | inactive |  | 7.43 µM (active) | 0.0187 µM (active) | 0.0033 µM (active) | inactive | 8.33 µM (active) |  |  | 
CNC(=O)[C@H](CC1=CN=C2C=CCC=C12)NC(=O)[C@@H](CC(=O)NO)CC(C)C | 0.105 µM (active) | inactive |  |  | 23.5 µM (active) | inactive | inactive |  | 3.32 µM (active) |  | 
Cc1cc(-c2ncc(CC(=O)Nc3ccc(-c4cnccn4)cn3)cc2C)ccn1 | 18.7 µM (active) |  |  | 16.6 µM (active) |  | inactive |  | 16.6 µM (active) | 18.7 µM (active) |  | 
NS(=O)(=O)c1ccc(Nc2nc(OCC3CCCCC3)c3[nH]cnc3n2)cc1 | 4.18 µM (active) |  | 14.8 µM (active) | 2.09 µM (active) | 4.18 µM (active) | inactive |  |  |  |  | 
COc1cc2nc(-c3cc(F)ccc3O)nc(N[C@@H]3CNC[C@@H]3C(C)(C)O)c2cc1OC | 0.935 µM (active) | 18.7 µM (active) | 9.35 µM (active) |  | 7.43 µM (active) | 18.7 µM (active) | 9.35 µM (active) | 20.9 µM (active) | 18.7 µM (active) | 5.9 µM (active) | 
OC1CCC(Nc2ncc3nc(Nc4c(F)cc(F)cc4F)n([C@@H]4CCOC4)c3n2)CC1 (stereo partly specified) | 4.69 µM (active) | inactive | 10.5 µM (active) |  |  |  |  | inactive | 11.8 µM (active) | 11.8 µM (active) | 
COC(=O)Nc1ccc(-c2nc(N3CCOCC3)c3cnn(C4CCN(C(=O)OC)CC4)c3n2)cc1 | 0.0526 µM (active) | 1.66 µM (active) | 0.743 µM (active) | 0.418 µM (active) | 0.0372 µM (active) | 5.26 µM (active) | 0.235 µM (active) | 1.18 µM (active) | 0.0066 µM (active) | 1.48 µM (active) | 
CSc1cccc(Nc2ncc3cc(-c4c(Cl)cccc4Cl)c(=O)n(C)c3n2)c1 | 0.0209 µM (active) | 9.35 µM (active) | 2.35 µM (active) |  | 13.2 µM (active) |  |  | 2.35 µM (active) |  | 0.833 µM (active) | 
CC1(C)OC2CC3C4CC(F)C5=CC(=O)C=CC5(C)C4C(O)CC3(C)[C@]2(C(=O)CO)O1 (stereo partly specified) | 0.0083 µM (active) | inactive | inactive | inactive | inactive | inactive | 0.0023 µM (active) | inactive | 0.0166 µM (active) |  | 
CN(C)CC[C@H](CSc1ccccc1)Nc1ccc(S(=O)(=O)NC(=O)c2ccc(N3CCN(Cc4ccccc4-c4ccc(Cl)cc4)CC3)cc2)cc1[N+](=O)[O-] | 0.0833 µM (active) | 1.66 µM (active) | 0.833 µM (active) | 0.526 µM (active) |  | 3.72 µM (active) | 23.5 µM (active) | 1.48 µM (active) | 1.66 µM (active) |  | 
CCc1cccc(CC)c1NC(=O)N1Cc2[nH]nc(NC(=O)c3ccc(N4CCN(C)CC4)cc3)c2C1 | 3.72 µM (active) |  | 14.8 µM (active) | inactive | 16.6 µM (active) |  |  | 14.8 µM (active) |  | 16.6 µM (active) | 
C=C1[C@H](n2cnc3c(=O)[nH]c(N)nc32)C[C@H](O)[C@H]1CO | 1.32 µM (active) |  | 5.9 µM (active) | 3.72 µM (active) | 20.9 µM (active) | inactive |  |  |  |  | 
Cc1nc(NC(=O)N2CCC[C@@H]2C(N)=O)sc1-c1csc(C(C)(C)C)n1 | 1.05 µM (active) | 1.18 µM (active) | 5.9 µM (active) | 0.935 µM (active) | 0.833 µM (active) |  |  | 3.72 µM (active) | 6.62 µM (active) | 0.166 µM (active) | 
CNC(=O)c1cc(Oc2ccc(NC(=O)Nc3ccc(Cl)c(C(F)(F)F)c3)c(F)c2)ccn1 | 2.96 µM (active) | 23.5 µM (active) | 20.9 µM (active) | 8.33 µM (active) |  |  | 16.6 µM (active) | 20.9 µM (active) | 2.09 µM (active) | 13.2 µM (active) | 
Clc1ccc(COC(Cn2ccnc2)c2ccc(Cl)cc2Cl)c(Cl)c1 (stereo unspecified) | 37.2 µM (active) |  | 23.5 µM (active) | 16.6 µM (active) | 18.7 µM (active) |  |  | 18.7 µM (active) |  | 18.7 µM (active) | 
COc1cc(N2CCN(C)CC2)ccc1Nc1nc(N)c(C(=O)c2c(Cl)cccc2Cl)s1 | 10.5 µM (active) | 4.18 µM (active) |  | 8.33 µM (active) | inactive |  |  | 14.8 µM (active) | 20.9 µM (active) |  | 

SMILES | Potency [1] | Potency [2] | Potency [3] | Potency [4] | Potency [5] | Potency [6] | Potency [7] | Potency [8] | Potency [9] | Potency [10] | viability [1]
CN(C)CCOc1ccc(-c2nc(-c3ccc4c(c3)CCC4=NO)c(-c3ccncc3)[nH]2)cc1 | 7.43 µM (active) | 18.7 µM (active) | 18.7 µM (active) | 20.9 µM (active) | 16.6 µM (active) | 20.9 µM (active) | 20.9 µM (active) | 23.5 µM (active) | 18.7 µM (active) | 14.8 µM (active) | 
CCC(=O)N1CCN(c2ccc(-n3c(=O)ccc4cnc5ccc(-c6cnc7ccccc7c6)cc5c43)cc2C(F)(F)F)CC1 | 0.0372 µM (active) | 0.0743 µM (active) | 0.0372 µM (active) |  |  |  |  | 0.0093 µM (active) | 0.0662 µM (active) | 0.0332 µM (active) | 
CCN1C[C@H](C)n2c(c(O)c3c(=O)n(Cc4ccc(F)c(Cl)c4)nc(C(=O)NC)c32)C1=O | inactive | inactive | 3.32 µM (active) | 2.64 µM (active) | inactive | inactive |  | inactive | inactive |  | 
CCOc1ccccc1N=Nc1c(C)[nH]n(-c2nc(-c3ccccc3)cs2)c1=O | inactive | 4.18 µM (active) | 3.32 µM (active) | 8.33 µM (active) | 0.264 µM (active) | 7.43 µM (active) |  |  | 13.2 µM (active) |  | 
O=C(c1ccc(C=Cc2n[nH]c3ccccc23)cc1)N1CCNCC1 | 0.59 µM (active) |  | 13.2 µM (active) | 5.26 µM (active) | 2.35 µM (active) |  |  | 6.62 µM (active) | 16.6 µM (active) | 16.6 µM (active) | 
Cc1cc(CS(=O)(=O)c2ccccc2)cc(OCc2ccc(CN3CCC[C@H]3CO)cc2)c1 | 1.18 µM (active) |  |  | 13.2 µM (active) | inactive | inactive |  |  | 4.69 µM (active) |  | 
Cc1cnc(Nc2cccc(CN3CCOCC3)c2)nc1Nc1cccc(S(=O)(=O)NC(C)(C)C)c1 | 0.833 µM (active) | 18.7 µM (active) | 10.5 µM (active) | 18.7 µM (active) |  |  | 14.8 µM (active) | 14.8 µM (active) |  | 2.96 µM (active) | 
CCC=CC[C@H]1C(=O)CC[C@@H]1CC(=O)OC | inactive |  |  | 10.5 µM (active) |  | inactive | inactive | inactive |  | inactive | 
N#CC(=C1Nc2ccccc2S1)c1ccnc(OCc2ccc(CN3CCOCC3)cc2)n1 | 0.0264 µM (active) | 20.9 µM (active) | 14.8 µM (active) | 14.8 µM (active) | 4.69 µM (active) |  | 20.9 µM (active) |  | 1.48 µM (active) |  | 
CN[C@@H](C)[C@H]1[C@H](O)C[C@@]2(C)[C@@H]3CC[C@H]4C(C)(C)[C@@H](NC)CC[C@@]45C[C@@]35CC[C@]12C |  | inactive | inactive |  | inactive |  | inactive | inactive |  | inactive | 62.4% (active)
C[C@@H]1O[C@@H](O[C@H]2CC[C@@]3(C)[C@H](CC[C@@H]4[C@H]3C[C@@H](O)[C@]3(C)[C@@H](C5=CC(=O)OC5)CC[C@]43O)C2)C[C@H](O)[C@@H]1O[C@H]1C[C@H](O)[C@H](O[C@H]2C[C@H](O)[C@@H](O)[C@@H](C)O2)[C@H](C)O1 (stereo in doubt) | 0.215 µM (active) | 0.27 µM (active) | 0.27 µM (active) | 0.171 µM (active) | 0.34 µM (active) |  | 0.121 µM (active) | 0.152 µM (active) | 0.34 µM (active) | 0.152 µM (active) | 
O=c1[nH]nc(OCCCc2ccc(Cl)cc2)c(NCc2cccnc2)c1Br | 4.69 µM (active) |  | 16.6 µM (active) | 16.6 µM (active) | 7.43 µM (active) | 18.7 µM (active) | 14.8 µM (active) |  |  |  | 
CC[C@]1(O)C[C@H]2CN(CCC3=c4ccccc4=N[C]3[C@@](C(=O)OC)(c3cc4c(cc3OC)N(C)[C@H]3[C@@](O)(C(N)=O)[C@H](O)[C@]5(CC)C=CCN6CC[C@]43[C@@H]65)C2)C1 | 0.0935 µM (active) | 0.0662 µM (active) | 0.0662 µM (active) | 0.132 µM (active) | 0.166 µM (active) | 0.662 µM (active) | 0.0083 µM (active) | 0.0023 µM (active) |  | 0.148 µM (active) | 
N#CC(c1ccc(Cl)cc1)c1c(Cl)cc(-n2ncc(=O)[nH]c2=O)cc1Cl (stereo unspecified) | 0.235 µM (active) | inactive | 2.64 µM (active) |  |  | inactive |  | inactive | 20.9 µM (active) | inactive | 
Cn1c(=O)c(-c2c(Cl)cccc2Cl)cc2cnc(Nc3cccc(C(=O)O)c3)nc21 | 0.0833 µM (active) | 3.32 µM (active) | 9.35 µM (active) |  | inactive |  |  | 5.26 µM (active) |  | 2.09 µM (active) | 
CCC(C)SSc1ncc[nH]1 (stereo unspecified) | 8.33 µM (active) | 3.72 µM (active) | 5.26 µM (active) | 7.43 µM (active) | 3.72 µM (active) | 8.33 µM (active) | 8.33 µM (active) | 11.8 µM (active) |  | 4.18 µM (active) | 
CN1CCN(c2cccc(Nc3nc4c(-c5ccc(S(C)(=O)=O)cc5)cccn4n3)c2)CC1 | 3.32 µM (active) | 20.9 µM (active) | 16.6 µM (active) | 16.6 µM (active) |  |  | 14.8 µM (active) | 16.6 µM (active) |  | 9.35 µM (active) | 
